Compound activity from PubChem.
IMPase cell inh – IMPase inhibition in cells; P97697; CHO-M1 cells, IP1 accumulation, HTRF TR-FRET ratio; inhibition (IP1 accumulation), % at 46.1 µM; 120,000 tested, under 10 active; AID 901; active = well fitted curve in the direction sought with a large enough effect in the signal ratio, not every such curve was filed as active; inconclusive = small, poorly fitted or top-dose-only effect, or a change in a side signal; inactive = no such curve, though single readings can be large or run the other way; the % refers to the signal ratio;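 note: cells stimulated with carbachol in lithium chloride buffer; plate controls were DMSO basal wells for no effect and reference inhibitor wells for full effect; higher means more IMPase inhibition seen as more IP1 and lower FRET ratio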
Target sequence (P97697 whole entry, looked up): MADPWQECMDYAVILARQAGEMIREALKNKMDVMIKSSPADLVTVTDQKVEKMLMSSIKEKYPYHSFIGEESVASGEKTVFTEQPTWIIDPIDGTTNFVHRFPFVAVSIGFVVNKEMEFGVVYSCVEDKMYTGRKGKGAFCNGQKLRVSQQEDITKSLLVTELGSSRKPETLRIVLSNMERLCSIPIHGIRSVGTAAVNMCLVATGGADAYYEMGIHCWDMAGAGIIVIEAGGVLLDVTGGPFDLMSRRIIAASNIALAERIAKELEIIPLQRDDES
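Cellular IMPase inhibition is scored as a rise in cytosolic IP1, detected by competitive TR-FRET between d2-labelled IP1 and a europium anti-IP1 antibody. M1-expressing CHO cells were stimulated with carbachol for 30 min at 37C, with lithium (50 mM LiCl) present in the buffer.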
HPGD inh – blocks human HPGD enzyme activity; hit rate 4.3% among 150,000; Potency, µM, without a hit: at the top dose activity change, negative = inhibition, actives largely listed as inhibitors; AID 894; P15428; purified HPGD, NADH fluorescence kinetic, PGE2 substrate; note: potency is the fitted concentration of half-maximal effect
Target sequence (P15428 whole entry, looked up): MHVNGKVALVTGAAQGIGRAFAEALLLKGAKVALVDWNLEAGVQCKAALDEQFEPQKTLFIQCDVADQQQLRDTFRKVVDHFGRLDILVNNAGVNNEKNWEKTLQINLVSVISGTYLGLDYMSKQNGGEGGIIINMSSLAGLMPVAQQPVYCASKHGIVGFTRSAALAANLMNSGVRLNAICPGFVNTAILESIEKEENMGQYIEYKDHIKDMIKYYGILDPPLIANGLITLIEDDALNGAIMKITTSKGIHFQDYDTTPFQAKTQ
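20 nM HPGD preincubated 15 min at room temperature with compound in 50 mM Tris-HCl pH 8, 0.01% Tween 20. Started with 1 mM NAD+ and 30 uM prostaglandin E2; NADH fluorescence (360/450 nm) read 5 times over 30-s intervals, last minus first.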
PNC inhibitor – inhibitors of perinucleolar compartment assembly; PC3M PTB-GFP, PNC prevalence imaging, 16 h; stronger effect = lower value; activity change (PNC), negative = inhibition, % at 10 µM; hit rate 3.1% among 140,000;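 active = readout at or below -70, meaning at least 70% loss of cells showing the perinucleolar compartment, a nuclear body marking cancer cells; inconclusive = readout between -30 and a set limit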;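 note: plate controls were DMSO wells for no effect and camptothecin positive control wells for full effect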
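Compounds are pinned in duplicate onto adhered PC3M cells stably expressing GFP-tagged PTB and incubated 16 h at 37 C. Cells are then fixed, nuclei stained with Hoechst, and PNC-positive cells counted.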
NPSR antagonist – neuropeptide S receptor (human) antagonism, cAMP. Q6W5P4. CHO-NPSR cells, cAMP TR-FRET, antagonist mode. Potency, µM (highest dose often 38.3 µM), for the others: at the top dose activity change, negative = inhibition, most hits filed as inhibitors. hit rate 1% among 220,000. AID 1461; active = well fitted curve in the direction sought with a large enough effect; inconclusive = small, poorly fitted or top-dose-only effect, or another doubt; inactive = no such curve, though single readings can be large; an effect the other way counts as inactive or inconclusive; note: potency is the fitted concentration of half-maximal effect; nearly all actives have a fitted effect of over 50% in size
ALDH1A1 block – inhibitors of human aldehyde dehydrogenase 1A1. hit rate 7.3% among 220,000. Potency, µM (highest dose often 75.3 µM), for inactives: top-dose activity, negative = inhibition, usual class: inhibitors. AID 1030. Purified ALDH1A1, NADH fluorescence, propionaldehyde substrate;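 note: potency is the fitted concentration of half-maximal effect; plate controls were no enzyme wells and a reference inhibitor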
IMPase Li cell – IMPase inhibition in cells with lithium potentiation. CHO-M1 cells, IP1 TR-FRET (IP-One), carbachol + lithium. Potency, µM (top dose mostly 59.4 µM), inactives show at the highest dose activity, negative = IMPase inhibition, usual class: inhibitors. hit rate 0.35% among 210,000; active = well fitted curve in the direction sought with a large enough effect; inconclusive = small, poorly fitted or top-dose-only effect, or another doubt; inactive = no such curve, though single readings can be large; an effect the other way counts as inactive or inconclusive;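 note: IP1 builds up when IMPase is blocked and the TR-FRET signal falls; potency is the fitted concentration of half-maximal effect; plate controls were basal vehicle for no effect and high inhibitor control for full effect; nearly all actives have a fitted effect of over 50% in size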
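IP1 accumulation measured by competitive TR-FRET in lysed CHO-M1 cells after 30 min compound exposure at 37C, with a small lithium addition to potentiate weak responses. Hill-equation AC50 from ratio and donor-channel data.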
Numbers without * were called inactive; [ ] = dose if it differs, or a comment. This is a sample that favours compounds with a hit; in the whole collection about 11% have one here. Unless noted, calls come from the whole dose curve; as a rule, active = well fitted inhibition curve with a large enough effect (not every such curve was filed as active); inconclusive = small, poorly fitted or top-dose-only effect, or another doubt; inactive = no such curve, though single readings can be large or run the other way. Unless noted, % is set by controls: 0 for no effect and ±100 for the full control effect.

`Cc1ccc(OCCCC(=O)NCc2ccco2)cc1` gave IMPase cell inh 5.1, HPGD inh 25.1µM*, PNC inhibitor 56.6, NPSR antagonist -0.9%[46.1 µM], ALDH1A1 block 3.8% and IMPase Li cell -5.4%[38.3 µM].
Screening Nn1cnnc1N/N=C/c1ccc(Cl)c([N+](=O)[O-])c1 returned NPSR antagonist 14.8%, ALDH1A1 block inconclusive and IMPase Li cell 3.8%.
N#CCc1ccc(NC(=O)/C=C/c2ccc([N+](=O)[O-])o2)cc1 was read as NPSR antagonist 6.31µM*, ALDH1A1 block 20µM* and IMPase Li cell 17.0%.
Screening O=C(N/N=C/C=C/c1ccc([N+](=O)[O-])cc1)C1COc2ccccc2O1 (stereo not given) returned IMPase cell inh -2.6, HPGD inh -24.9%, PNC inhibitor 8.0, NPSR antagonist -8.2%, ALDH1A1 block 25.1µM* and IMPase Li cell 14.2%.
Screening CC#CCN1c2ccccc2[C@]23C[C@@H](C(=O)OC)N(C(=O)OCC)C2=NC(C(=O)OC)=C(C(=O)OC)[C@H]13 returned HPGD inh -5.8%, NPSR antagonist 8.6%, ALDH1A1 block 12.9%[13.5 µM] and IMPase Li cell 4.7%.
Screening Cc1ccc(S(=O)(=O)N(C)c2ccc3ccccc3c2)cc1 returned NPSR antagonist inconclusive, ALDH1A1 block -2.6% and IMPase Li cell 25.0%.
Screening COCCNC(=O)c1noc2c1CCc1cc(OC)ccc1-2 returned IMPase cell inh -7.2, HPGD inh 25.1µM*, PNC inhibitor 37.4, NPSR antagonist -6.9%[46.1 µM], ALDH1A1 block -1.5% and IMPase Li cell 12.8%[38.3 µM].
`OC1(c2cccnc2)CCN(Cc2nnnn2Cc2ccccc2)CC1` gave NPSR antagonist 6.9%, ALDH1A1 block 15.8µM* and IMPase Li cell 3.5%.
`Cc1ccc(C(=O)NC(=S)Nc2cccc(-c3nc4ccccc4s3)c2)cc1` gave IMPase cell inh -14.1, HPGD inh -8.1%, PNC inhibitor -112.5*, NPSR antagonist -22.8%, ALDH1A1 block 11.2µM* and IMPase Li cell 0.2%.
`COC(=O)C1=C(C)N(Cc2ccco2)C(=O)N[C@@H]1c1ccccc1` gave HPGD inh -5.4%, PNC inhibitor 27.2, NPSR antagonist 7.6%, ALDH1A1 block inconclusive and IMPase Li cell 6.5%.
COc1ccc(OCC(=O)OCC(=O)NCc2ccco2)cc1 was read as IMPase cell inh 9.6, HPGD inh -13.6%, PNC inhibitor 11.7, NPSR antagonist -4.8%[46.1 µM], ALDH1A1 block 5.9% and IMPase Li cell 5.6%[38.3 µM].
For CSc1ccccc1C(=O)N1CCCCC1 the results were NPSR antagonist 18.0%, ALDH1A1 block 15.2% and IMPase Li cell 2.2%.
For CCOc1ccccc1NC(=O)c1ccc(C(=O)Nc2ccccc2OCC)cc1 the results were IMPase cell inh -14.4.
Screening CCc1cc(=O)oc2cc3occ(-c4ccc(OC)c(F)c4)c3cc12 returned IMPase cell inh -2.6, HPGD inh inconclusive, PNC inhibitor -93.1*, NPSR antagonist 16.5%[46.1 µM], ALDH1A1 block -9.2% and IMPase Li cell 12.3%.
CCc1ccc(C(C(=O)NCc2ccc(OC)cc2)N(CCOC)C(=O)Cc2cccs2)cc1 (stereo not given) was read as IMPase cell inh 1.0, HPGD inh -6.6%, PNC inhibitor 6.4, NPSR antagonist 25.8%[46.1 µM], ALDH1A1 block 1.26µM* and IMPase Li cell 8.9%[38.3 µM].
`O=C(CN1CCN(Cc2ccccc2)CC1)Nc1ccc(Cl)cn1` gave IMPase cell inh 8.8, HPGD inh 1.2%, PNC inhibitor inconclusive, NPSR antagonist -0.7%[46.1 µM], ALDH1A1 block inconclusive and IMPase Li cell 25.2%[38.3 µM].
Oc1ccc2ccccc2c1/C=C\c1ccc2c(Br)cc(Br)c(O)c2n1 was read as HPGD inh -13.2%, ALDH1A1 block 21.4%[13.5 µM] and IMPase Li cell 1.8%.
Screening Cc1ccc(C(=O)COC(=O)CN2C(=O)C3C4CCC(C4)C3C2=O)cc1[N+](=O)[O-] (stereo not given) returned IMPase cell inh 1.4, PNC inhibitor 44.6, NPSR antagonist -16.9%[46.1 µM] and ALDH1A1 block 20µM*.
